Test results: PubChem BioAssay AID1347048 (National Center for Advancing Translational Sciences (NCATS), 2019)
Screen size: about 76,000 compounds; about 1,200 (1.6%) were called active. A call without a number means that no potency is given here. About 4% were inconclusive and are not listed. Calls come from the whole dose curve. Many of the other results were omitted from the sample, so actives are more common in it than they were.

Biological target: Atrial natriuretic peptide receptor 1 (Homo sapiens) (UniProt P16066)
Test: Natriuretic polypeptide receptor (hNpr1) antagonism - Primary qHTS; note: nearly all actives have a fitted effect of over 60% in size
Settings: HEK293 hNpr1 GloSensor cGMP, ANP-stimulated luminescence; series mostly up to 46.3 µM
In short: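 Compound pre-incubated 30 min at room temperature on GloSensor-loaded HEK293 cells stably carrying hNpr1 and the pGS-40F cGMP biosensor. Stimulation uses hNppA at 0.1 nM final; luminescence is taken at baseline and 20 min post-agonist.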
Potency is the fitted concentration of half-maximal effect.

Atrial natriuretic peptide receptor 1 (Homo sapiens), sequence (P16066 whole entry, looked up): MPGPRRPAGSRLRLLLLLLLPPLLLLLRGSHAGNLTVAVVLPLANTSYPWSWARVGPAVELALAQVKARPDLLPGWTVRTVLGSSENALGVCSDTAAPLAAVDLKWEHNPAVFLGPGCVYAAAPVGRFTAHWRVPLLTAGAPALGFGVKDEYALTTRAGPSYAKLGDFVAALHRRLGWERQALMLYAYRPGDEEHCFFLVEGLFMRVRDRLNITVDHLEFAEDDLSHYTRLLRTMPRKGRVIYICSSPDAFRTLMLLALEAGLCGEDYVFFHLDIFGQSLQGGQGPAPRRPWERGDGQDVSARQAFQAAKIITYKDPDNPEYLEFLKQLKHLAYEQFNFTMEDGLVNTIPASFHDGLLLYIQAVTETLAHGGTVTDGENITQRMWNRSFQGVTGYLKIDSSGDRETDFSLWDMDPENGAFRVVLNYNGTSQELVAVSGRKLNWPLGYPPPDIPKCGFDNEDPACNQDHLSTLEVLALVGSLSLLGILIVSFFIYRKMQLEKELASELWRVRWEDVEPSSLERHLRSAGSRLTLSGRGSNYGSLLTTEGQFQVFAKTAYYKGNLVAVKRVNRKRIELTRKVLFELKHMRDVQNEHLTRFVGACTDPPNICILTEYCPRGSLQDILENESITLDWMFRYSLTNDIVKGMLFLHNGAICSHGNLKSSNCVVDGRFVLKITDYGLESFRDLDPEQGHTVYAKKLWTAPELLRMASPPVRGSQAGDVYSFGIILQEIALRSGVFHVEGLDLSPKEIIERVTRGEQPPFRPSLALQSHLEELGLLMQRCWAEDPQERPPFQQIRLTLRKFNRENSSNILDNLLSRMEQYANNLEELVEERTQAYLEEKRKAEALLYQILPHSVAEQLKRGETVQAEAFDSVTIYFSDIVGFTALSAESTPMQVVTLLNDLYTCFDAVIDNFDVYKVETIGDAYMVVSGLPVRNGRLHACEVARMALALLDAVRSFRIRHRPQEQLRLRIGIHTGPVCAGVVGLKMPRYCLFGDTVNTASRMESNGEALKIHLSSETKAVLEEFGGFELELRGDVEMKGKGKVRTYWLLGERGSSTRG

SMILES	Potency
O=c1[nH]c(C2CCN(Cc3ccc(F)cc3)CC2)nn1Cc1ccccc1	inactive
CCNC(=O)C1C(c2cccc(NC(=O)c3cccc(C)c3)c2)OC(=O)N1Cc1cccc(Cl)c1 (stereo not given)	inactive
COc1cccc(-c2noc(CC3CCN(C(=O)c4ccc(F)cc4)CC3)n2)c1	5.62 µM (active)
COc1ccc(CN2C(=O)CO[C@H]3CN(Cc4ccc5c(c4)OCO5)C[C@H]32)cc1	31.6 µM (active)
CN(Cc1ccccc1)C(=O)C1(C)CCCc2cnc(Nc3cccnc3)nc21 (stereo not given)	inactive
Cc1ccc(NC(=O)Cn2ccn3nc4c(c3c2=O)CC(C)CC4)cc1Cl (stereo not given)	inactive
CN(C)CCN(C)c1ccc(-c2nc(-c3ccccc3F)no2)cn1	inactive
O=C(c1cccnc1)N1CCC(Cc2nc(C3CCOCC3)no2)CC1	inactive
COc1ccc(C2Cn3nnc(C(=O)N4CCC(C(=O)NCc5ccc(C)cc5)CC4)c3CO2)cc1 (stereo not given)	inactive
COc1ccc(C2Cn3nnc(C(=O)N4CCN(C(=O)c5cccc(Cl)c5)CC4)c3CO2)cc1 (stereo not given)	7.08 µM (active)
CC1=NS(=O)(=O)N(C)C=C1C(=O)OCc1nc(-c2ccccc2C)no1	inactive
CC(C)(C)CC(=O)N1CC[C@H](NC(=O)Nc2ccc(F)cc2F)[C@H]1C(=O)N[C@H](Cc1ccccc1)C(N)=O	inactive
COc1ccc(CC(=O)N2CCC(Cc3nc(-c4ccccc4)no3)CC2)cc1OC	10 µM (active)
COc1cccc(CN2CCc3c(cc(C(=O)NCCN4CCCCC4)n3C)C2)c1	inactive
Cc1ccccc1CC(=O)N1CCC[C@H]1c1nc(-c2ccccc2Cl)no1	inactive
CCN(Cc1ccncc1)C(=O)c1ccc2c(c1)C(O)CCCCCN2C (stereo not given)	inactive
CN1CCN(Cc2ccc(Nc3ncc(-c4cccnc4)c4c3OCC4)cc2)CC1	inactive
O=C(NC1CCCC1)N1CCC(Oc2ccc(-c3noc(C4CC4)n3)cc2)C1 (stereo not given)	8.91 µM (active)
COc1ccccc1Nc1cnc2ccc(-c3ccc(OC)c(OC)c3)nn12	inactive
O=C(Nc1ccc(-c2nnc3n2CCCC3)cc1)c1ccsc1	inactive
O=C(c1ccoc1)N1CCN(C(=O)c2nnn3c2COC(c2ccc(Cl)cc2)C3)CC1 (stereo not given)	inactive
CC(C)CCN1CCC2(CC1)C(=O)NCN2Cc1ccc(Cl)cc1	inactive

SMILES	Potency
CC(C)N1C(=O)OCC12CCN(C(=O)c1ccc(Oc3ccccc3)cc1)C2 (stereo not given)	inactive
COc1ccc(-c2nc(C3CC(=O)N(c4ccc(F)c(Cl)c4)C3)no2)cc1OC (stereo not given)	inactive
CC(C)(O)CCc1ccc(C(=O)NCc2nc(-c3ncccn3)no2)cc1	inactive
O=c1n(CC2CC2)nc2n1CCC(NS(=O)(=O)c1cccc(F)c1)CC2 (stereo not given)	inactive
Oc1ccc(-c2ccc(-c3nc(CCc4ccccc4)no3)cn2)cc1	inactive
O=C1CCCCCN1C1CCN(Cc2ccc(C(F)(F)F)cc2)CC1	inactive
COc1ccc(CNC(=O)c2cc3n(n2)CC(c2ccc4c(c2)OCO4)OC3)c(OC)c1 (stereo not given)	inactive
CC(=O)N1CCCC(c2nn(-c3ccccc3)c(=O)[nH]2)C1 (stereo not given)	inactive
COc1ccc(-c2onc(C)c2C(=O)NCCC(c2ccccc2)c2ccccc2)cc1	inactive
O=C1N(Cc2ccc(F)cc2)C[C@H]2CN(Cc3ccncc3F)CCN12	inactive
Cc1c(Cl)c(C(=O)N2C[C@@H](CN3CCCN(C)CC3)[C@@H](CO)C2)nn1C	inactive
COc1ccc(-c2cn3c(n2)CO[C@@H](CNCc2ccc(F)c(F)c2)C3)cc1	inactive
COc1cccc(-c2cc(-c3nc(C4CCOC4)no3)[nH]n2)c1 (stereo not given)	inactive
CC(=O)N(C1CC1)C1CCOC2(CCN(C(=O)C3(c4ccccc4)CC3)CC2)C1 (stereo not given)	inactive
CCC(C)NC(=O)CN1C(=O)NC2(CCC(C(C)(C)C)CC2)C1=O (stereo not given)	inactive
COc1ccc(-c2[nH]nc3ncc(C(=O)Nc4ccccc4)nc23)c(C)c1	inactive
Cc1cc(F)ccc1NC(=O)CCC1CCCN(C(=O)c2ccc(Cl)s2)C1 (stereo not given)	inactive
O=C(c1ccno1)N1C[C@@H]2OCC(=O)N(c3ccccc3)[C@@H]2C1	inactive
Cc1cc(N2CCCC(Cn3cc(Cc4ccccc4)nn3)C2)nc(N)n1 (stereo not given)	7.94 µM (active)
COc1ccc(-c2cc(N3CCN(C(=O)c4cc(OC)cc(OC)c4)CC3)n[nH]2)cc1	inactive
COc1cccc(C(=O)NCC2Cn3cccc3C(=O)N2Cc2ccccc2)c1 (stereo not given)	inactive
Cc1ccccc1-n1nc(CC(N)=O)nc1-c1ccc(Cn2cnnn2)cc1	inactive

SMILES	Potency
Cc1noc(C)c1-c1cnc2[nH]cc(CC(=O)N3CCOCC3)c2c1	22.4 µM (active)
O=C(c1ccnc(-c2nnc3ccc(N4CCOCC4)nn23)c1)N1CCCCC1	inactive
Cc1nc(-c2ccncc2)ncc1C(C)Nc1ncnc(C)c1C (stereo not given)	10 µM (active)
CC(=O)NC1(C)CN(Cc2ccc(-c3ccc4c(ccn4C)c3)s2)C1	8.91 µM (active)
O=C(Cc1c[nH]c2ncc(-c3ccccc3F)cc12)N1CCOCC1	25.1 µM (active)
CC(C)N1Cc2cc(C(=O)Nc3cccc4c3CCCC4)sc2C1	inactive
COc1ccc(CNC(=O)Cc2c[nH]c3ncc(-c4ccccc4)cc23)cc1OC	inactive
CCN(CC)C(=O)[C@@H]1CCC[C@@H](NC2CCC2)CN(C)C(=O)C1	inactive
OCC1(CN2CCCC2)CCN(Cc2cccc(Cn3cccn3)c2)CC1	inactive
O=C(Cc1ccc(F)cc1)N1CCCC(c2nn(-c3ccc(Cl)cc3)c(=O)[nH]2)C1 (stereo not given)	inactive
O=C(c1ccoc1)N1CCCC(c2nc(CCOCC3CCCC3)no2)C1 (stereo not given)	inactive
O=C(c1ccncc1)N1CCC(Oc2ccccc2)C1 (stereo not given)	inactive
O=C1NCCOCCCN(C(=O)CC2CCCC2)[C@H]2CCC[C@@H]12	inactive
COCC(=O)NC[C@H]1CCN(Cc2cn(C)c3ccccc23)C[C@H]1N(C)C	inactive
O=C1NC2(CN([S+](=O)([O-])c3cccc(C(F)(F)F)c3)C2)Oc2ccccc21	inactive
CN(C)c1cccc(-c2cnc(Nc3ccc(N4CCOCC4)cc3)c3c2CCO3)c1	25.1 µM (active)
COc1cccn(CC(=O)N(C)Cc2csc(C(C)C)n2)c1=O	inactive
CCNc1cc(N2CCC(CCC(=O)Nc3ccc(C)cc3C)CC2)ncn1	inactive
CC(=O)NC1(C)CCN(Cc2cnc(-c3ccc4c(ccn4C)c3)s2)CC1	inactive
O=C(Cn1nc2n(c1=O)CCCC2)Nc1ccc(Cl)cc1	inactive
Cc1nn2c(c1-c1ccccc1Oc1ccccc1)N(C(=O)C(C)C)CCC2	inactive
CN(C(=O)Cc1c[nH]c2ncc(-c3cnn(C)c3)cc12)c1ccccc1	inactive

SMILES	Potency
O=C(Nc1ccc(Cl)cc1)c1nc2c(o1)CCN(Cc1ccsc1)CC2	8.91 µM (active)
CC(C)c1cc(C2CCCN2CCC(=O)Nc2ccc(C(N)=O)cc2)no1 (stereo not given)	inactive
COc1ccc(OCC2(C)COc3ccc(C(=O)NC4CCOCC4)cc3N2)cc1 (stereo not given)	inactive
COc1ccc(-c2cc(N3CCN(C(=O)c4ccncc4)CC3)n[nH]2)cc1	inactive
CCCc1nc(C(=O)N[C@@H]2[C@@H](Cc3ccccc3)[C@H]3OCC[C@@H]23)cs1	inactive
Cn1cnc(S(=O)(=O)N2CCCC(Cc3noc(-c4cnccn4)n3)C2)c1 (stereo not given)	inactive
CC(C)c1noc(-c2cn(C3CCN(C(=O)c4cccc(C#N)c4)CC3)nn2)n1	inactive
CCOc1cccc(-c2nnc(CCC(=O)NCCC(C)C)c(=O)[nH]2)c1	inactive
Cc1cccc(CN2CCc3nc(C(=O)Nc4ccc(Cl)cc4)oc3CC2)c1	8.91 µM (active)
O=C(c1ccc(-c2ccc(N3CCCCC3)nc2)cc1)N1CCOCC1	inactive
Cc1noc(C)c1-c1nccc2c(=O)cc(N3CCOCC3)oc12	inactive
Cc1noc(C)c1-c1cc(-c2ccccc2Oc2ccccc2)cn2cncc12	28.2 µM (active)
COc1ccc(-c2cc(N3CCCC(NC(=O)c4cc(F)ccc4Cl)C3)n[nH]2)cc1 (stereo not given)	inactive
O=C(c1cc(F)ccc1Cl)N1CCN(c2cc(-c3ccc(F)cc3)[nH]n2)CC1	17.8 µM (active)
c1ccc(CO[C@@H]2CO[C@H]3[C@@H]2OC[C@@H]3n2nnnc2SCc2ccco2)cc1	22.4 µM (active)
Cc1cn2nc(C(=O)NCC(C)c3ccccc3)cc2c(N2CCCC2)n1 (stereo not given)	inactive
CCn1ncc(N2CCC(NC(=O)c3ccccc3OC)CC2)cc1=O	inactive
N#Cc1ccc(CN2CCc3nc(C(=O)N4CCOCC4)oc3CC2)cc1	inactive
COCCC(=O)N1CCC2(CC1)CC(C(=O)N1CCOCC1)N(C)C2 (stereo not given)	inactive
